# Source: the supplement of paper PMC5940239
# Values without a mark were called inactive.
# Test system: Madurella mycetomatis MM55
# Assay: percent growth relative to solvent control; higher = less inhibition, active = 20 or less
# Details: 100 µM; 7 days
row,Compound,percent growth
1,O=C(CCC1CCCCC1)Nc1cccc(-c2nnc(-c3ccco3)o2)c1,96.1%
2,Nc1ccc(C(=O)Nc2ccc(-c3nc4ccccc4o3)cc2)cc1,100%
3,O=C(Nc1cccnc1)c1c(O)c2cccc3c2n(c1=O)CC3,85.3%
4,CC(C)(C)c1cc(C(=O)N2CCN(c3nccnc3C#N)CC2)n(Cc2ccccc2)n1,56.8%
5,CNC(=O)CNc1nc(-c2ccccn2)nc2scc(-c3ccccc3)c12,30.8%
6,COCC(C)NC(=O)CSc1ncnc2sc(-c3ccccc3)cc12 (centres undefined),64.9%
7,CC(=O)N1CCc2cc3nc(C)cc(C)c3cc21,84.2%
8,COc1cccc(CC(=O)N2CCC(n3c(C)nc4ccc(F)cc43)CC2)c1,118%
9,CN1CCN(c2nccc3nc(-c4ccc(F)c(F)c4)[nH]c23)CC1,52.1%
10,CC(=O)N(CCN(C(=O)c1ccc(F)cc1)c1ccccc1)c1ccccc1,48.9%
11,Clc1ccc(-n2cc(COc3ccnc4ccccc34)nn2)cc1,63%
12,O=C(Cn1ccnc1[N+](=O)[O-])NCc1ccccc1,129%
13,Cc1ccccc1C(=O)N1N=C(Nc2ccccc2)SC1(C)C,93.7%
14,COc1cc(-c2cc(-c3ccc(S(C)(=O)=O)cc3)cnc2N)ccc1O,11.2% (active)
15,Nc1nccc2ccc(Oc3ccncc3)cc12,71.5%
16,CCCS(=O)(=O)N1CCC(CO)(Cc2ccccc2C(F)(F)F)CC1,37.4%
17,O=C(Nc1nc(-c2ccccn2)cs1)C1CC1c1ccccc1F (centres undefined),46.7%
18,c1ccc(Oc2ccc(-c3cncc(-c4ccc5[nH]ccc5c4)n3)cc2)cc1,92.6%
19,Cc1cc(OCC(=O)Nc2ccc(C(C)C)cc2)n(C)c(=O)c1C#N,96%
20,Cc1cc(Nc2ccc(C(F)(F)F)cc2)n2ccnc2n1,77.4%
21,COc1ccc(N(CCc2cccc(C)n2)C(C)=O)cc1,101%
22,N#Cc1ccc(-c2cnc(N)c(-c3ccc(C(N)=O)cc3)n2)cc1,64.5%
23,O=C(N[C@H](Cc1ccccc1)C(=O)Nc1ccccc1N1CCOCC1)c1cccs1,36.5%
24,Cc1nn2c(O)c3c(nc2c1-c1ccc(F)cc1)CCCC3,113%
